Screen size: about 230,000 compounds; fewer than 10 were called active. Another 3% or so got no clear call; they are omitted. Calls follow the shape of the dose curve; as a rule, active = well fitted curve in the direction sought with a large enough effect; inconclusive = small, poorly fitted or top-dose-only effect, or effect the other way, or another doubt; inactive = no such curve, though single readings can be large or run the other way. The list is a sample of the results. Bridge positions count the residues as written; N and C are the ends. Peptide text beside a SMILES is read from it.
molecular target: Runt-related transcription factor 1 (Homo sapiens) + Core-binding factor subunit beta (Homo sapiens) (UniProt Q01196+Q13951); assay: qHTS Assay for Compounds Blocking the Interaction Between CBF-beta and RUNX1 for the Treatment of Acute Myeloid Leukemia; conditions: AlphaScreen CBFb-His/RUNX1-biotin binding, biochemical; series mostly up to 59.8 µM; activity, negative = inhibition: at the top concentration; also: % of control where 0% means no effect
Text: NIH Chemical Genomics Center [NCGC]
NIH Molecular Libraries Probe Production centers Network [MLPCN]
Assay Submitter (PI): Paul Liu
Core Binding Factor (CBF) abnormalities are associated with 20-25% of all acute myeloid leukemias (AML), of which 5-10% are further sub classified as acute myelomonocytic leukemia with eosinophilia, also known as M4Eo in the FAB classification scheme. This subtype of leukemia is usually associated with chromosome 16 inversion (p13:q22). Chromosome 16 inversion results in formation of the fusion oncogene CBFB-MYH11, which encodes the fusion protein CBF-beta-SMMHC.
It has been hypothesized that the interference of CBF-beta and RUNX1 binding could have therapeutic implications for patients with CBF mediated leukemias. We developed a CBF-beta and RUNX1 binding assay in AlphaScreenTM format and optimized it for high throughput screening to search for inhibitors. The goal of this project is to screen MLPCN's compound collection (MLSMR) for identifying the inhibitors of the interaction between CBF-beta and RUNX1 proteins as research probes. If these probes work well in the animal models, the ultimate goal of this project is to development a new drug treatment for this disease.
This assay can not be used to assess how apparent inhibitors interfere with protein binding, and whether inhibitors specifically bind to either protein. Disruption of this protein-protein interaction, through any mechanism, is the intended target activity.
NCGC Assay Protocol Summary:
Step, Parameter, Description
(1) Reagent, 3 uL CBFb-His/RUNX1-biotin mix incubated together for 20 minutes at room temperature (30 nM each)
(2) Compound or control, 23 nL compound stock solution
(3) Incubation, 15 minutes at Room temperature
(4) Reagent, 1 uL 50 ng each of beads (Nickel beads and streptavidin beads)
(5) Incubation, 90 minutes at Room temperature
(6) Detection, Excitation=365 nm Emission=440 nm, Envision reader in AlphaScreenTM mode
Keywords: MLSMR, MLPCN, NIH Roadmap, qHTS, NCGC, Core binding factor, CBF, CBF-beta, Acute myeloid leukemia

Sequence of Runt-related transcription factor 1 (Homo sapiens) + Core-binding factor subunit beta (Homo sapiens) (Q01196 whole entry, looked up): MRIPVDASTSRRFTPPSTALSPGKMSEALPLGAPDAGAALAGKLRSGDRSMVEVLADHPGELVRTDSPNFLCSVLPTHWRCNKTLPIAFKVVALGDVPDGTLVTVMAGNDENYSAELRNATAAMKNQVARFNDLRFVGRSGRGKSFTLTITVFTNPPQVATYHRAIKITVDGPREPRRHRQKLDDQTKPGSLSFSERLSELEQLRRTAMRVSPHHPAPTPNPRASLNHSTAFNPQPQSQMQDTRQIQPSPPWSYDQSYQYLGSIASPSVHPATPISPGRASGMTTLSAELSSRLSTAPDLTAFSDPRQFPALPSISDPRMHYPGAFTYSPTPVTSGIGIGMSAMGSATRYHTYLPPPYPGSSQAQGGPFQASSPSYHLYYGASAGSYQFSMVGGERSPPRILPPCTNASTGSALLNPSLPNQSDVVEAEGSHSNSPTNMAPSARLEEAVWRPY
Sequence of Runt-related transcription factor 1 (Homo sapiens) + Core-binding factor subunit beta (Homo sapiens) (Q13951 whole entry, looked up): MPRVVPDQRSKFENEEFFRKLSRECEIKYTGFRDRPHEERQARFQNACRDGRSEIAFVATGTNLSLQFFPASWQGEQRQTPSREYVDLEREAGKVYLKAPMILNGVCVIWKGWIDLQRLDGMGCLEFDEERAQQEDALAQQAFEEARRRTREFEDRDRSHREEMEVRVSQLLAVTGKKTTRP

activity, negative = inhibition, inactive:
CCCCc1nn(-c2ccccc2C(F)(F)F)c(=O)n1Cc1ccc(-c2ccccc2S(=O)(=O)NC(=O)c2sccc2C)cc1 3.51%
O=c1[nH]nc(SCCS(=O)(=O)c2ccc(F)cc2)n1-c1ccccc1C(F)(F)F 6.84%
O=C(O)c1ccc(NS(=O)(=O)c2ccc3c(c2)C(=O)c2cc(S(=O)(=O)Nc4ccc(C(=O)O)cc4)ccc2-3)cc1 -4.76%
COc1ccc(N)c(OC)c1 7.36% [at 21.7 µM]
COc1ccc(NC(=O)C2C3C=CC(C3)C2C(=O)NCc2ccccn2)c(OC)c1 (stereo not drawn) -0.254%
COc1cccc(OC)c1C(=O)NC(=S)Nc1ccc(N2CCOCC2)c(Cl)c1 -15.9%
Cn1c(=O)c2c(-c3cccc(Br)c3)c(C#N)c(N)nc2n(C)c1=O 7.33%
O=C(NCC1CC1)C1(C(F)(F)F)C/C(=C\CCO)CCCO1 (stereo not drawn) -8.25%
CCN(CC)/[N+]([O-])=N/Oc1cc(O/[N+]([O-])=N/N2CCCC2CO)c([N+](=O)[O-])cc1[N+](=O)[O-] (stereo not drawn) 10.8%
CC[C@H](C)[C@H](NC(=O)[C@H](CCCNC(=N)N)NC(=O)[C@H](CCCNC(=N)N)NC(=O)[C@H](CC(C)C)NC(=O)[C@H](Cc1ccccc1)NC(=O)CNC(=O)CNC(=O)[C@@H](N)Cc1ccc(O)cc1)C(=O)N[C@@H](CCCNC(=N)N)C(=O)N1CCC[C@H]1C(=O)N[C@@H](CCCCN)C(=O)N[C@@H](CC(C)C)C(=O)N[C@@H](CCCCN)C(=O)N[C@@H](Cc1c[nH]c2ccccc12)C(=O)N[C@@H](CC(=O)O)C(=O)N[C@@H](CC(N)=O)C(=O)N[C@@H](CCC(N)=O)C(=O)O 4.96%
COC(=O)c1ccccc1N=Nc1c(C)[nH][nH]c1=O -0.539%
O=C(NCc1ccccc1)C1=C[C@@H](C2CCCCC2)C[C@@H](OCc2ccc(CO)cc2)O1 0.0499%
COc1ccc(N(CC(=O)NC2CCCCC2)C(=O)CNC(=O)c2ccco2)c(OC)c1 7.33%
CSc1ccccc1N1CCN(CCCCCC(=O)NC2CCCc3ccccc32)CC1 (stereo not drawn) -9.84%
CC1=C2[C@@H](O)[C@H]([C@@H](C)C(=O)NCCC(C)C)CC[C@@]2(C)C=CC1=O 13.2%
Cc1cccn2c(CN(C)C3CCCc4ccccc43)c(C(=O)N3CCOCC3)nc12 (stereo not drawn) -1.32%
COc1ccc(-c2ccc(C3C4C=CCCC4(C)C(=O)N3Cc3ccccc3)c(F)c2)cc1OC (stereo not drawn) -5.3%
CCCOC(=O)c1c(NC(=O)c2cnn3c2NC(c2ccccc2)CC3C(F)(F)F)sc2c1CCCC2 (stereo not drawn) -2.79%
COc1ccc(OC)c(C2C3=C(N=c4s/c(=C\c5cccc(O)c5)c(=O)n42)c2ccccc2CC3)c1 (stereo not drawn) -16.4%
Cc1cc(-c2nnc(CCC(=O)NC(c3ccccc3)c3ccccc3)o2)no1 10.9%
CCCN1CCC(=O)N(C(CSc2ccc(OC)cc2)Cc2ccccc2)CC1 (stereo not drawn) 8.03%
Cc1noc(C)c1-c1ccc2ncnc(NC(C)c3ccco3)c2c1 (stereo not drawn) -22.2%
O=C(CNC1CCCCC1)NCC1(c2ccccc2)CCCC1 6.6%
Nc1nc(NC(=O)/C=C/c2ccc(F)cc2)nn1-c1ccccc1 -1.51%
CC(Nc1nc(N2CCOCC2)nc2ccccc12)c1ccccc1 (stereo not drawn) 19.1%
COc1ccc(C2=Nn3c(nnc3-c3ccccc3O)SC2)cc1 -4%
O=C(O)C1CC=CC2CCN(C3CCCCC3)C(=O)C21 (stereo not drawn) 18.6%
Cc1ccc(CN(Cc2cccnc2)C(=S)Nc2cc(Cl)ccc2C)cc1 10.9%
O=C(NCc1ccccn1)[C@]1(C(F)(F)F)C[C@H](CCc2ccccc2)CCCO1 -3.84%
Cc1ccc(SCC(CC(C)C)N2CCN(CCc3ccccc3)CCC2=O)cc1 (stereo not drawn) 13.6%
O=C(CC1NCCc2ccccc21)Nc1cccc(Cl)c1 (stereo not drawn) -6.51%
CCOC(=O)c1ccccc1N1C(=O)C2Sc3[nH]c(=O)sc3C(/C=C/c3ccccc3)C2C1=O (stereo not drawn) -3.6%
CCOC(=O)c1cc2c(=O)[nH]c(C(Cl)(Cl)Cl)nc2o1 7%
C[C@@H](O)[C@@H]1NC(=O)[C@H](CCCCN)NC(=O)[C@H](Cc2c[nH]c3ccccc23)NC(=O)[C@H](Cc2ccccc2)NC(=O)[C@H](Cc2ccccc2)NC(=O)[C@H](CC(N)=O)NC(=O)[C@H](CCCCN)NC(=O)[C@@H](NC(=O)[C@@H]2CCCN2)CSSC[C@@H](C(=O)N[C@@H](CCCCN)C(=O)O)NC(=O)[C@H](CO)NC(=O)[C@H](CO)NC(=O)[C@H](Cc2ccccc2)NC1=O (H-PCKNFFWKTFSSCK-OH; disulfide 2-13) 10.5%
O=C1C2C(c3ccccc3)CC=CC2C(c2ccoc2)N1Cc1ccccc1 (stereo not drawn) 14.2%
COCCCn1c(SCc2cccc(OC)c2)nc2cc(OC)c(OC)cc2c1=N -7.59%
C=C1/C(=C\C=C2\CCCC3(C)C2CCC3C(C)/C=C/C(O)C2CC2)CC(O)CC1O (stereo not drawn) 13.2%
CCOC(=O)C(C)Oc1cccc2c(=O)n(CC(=O)NCCc3ccc(OC)c(OC)c3)ccc12 (stereo not drawn) 2.24% [at 2.36 µM]
COc1ccc(C(=O)C2CCCN(Cc3cccn3-c3ccccn3)C2)c(C)c1 (stereo not drawn) -4.12%
ONC(=Nc1ccc(Cl)cc1)c1ccccc1Cl 16.1%
COc1cc(CN2CCN(Cc3ccc(C)cc3)CC2)c([N+](=O)[O-])cc1OC -8.19%
C=C/C1=C/Cc2ccccc2[C@H](C[N+](=O)[O-])C(C(=O)OC)(C(=O)OC)C1 -6.91%
COC(=O)c1c(NC(=O)CN2C(=O)NC(CCc3ccccc3)C2=O)sc2c1CCCCC2 (stereo not drawn) -2.03%
CC(C)(C)NCCCOc1ccc(Cl)cc1C(C)(C)C -23.8%
CCCNC(=O)OC[C@H]1O[C@H](CCO/N=C/[C@@H](NS(=O)(=O)c2ccc(C)cc2)[C@H](C)/C=C/CC(=O)OC)C=C[C@@H]1Oc1ccc(OC)cc1 -0.295% [at 2.36 µM]
C/C=C/c1ccc(OCCCCN2CCC(C)CC2)c(OC)c1 5.81%
Cc1cccc(N2CCC(NCc3c(C(=O)N4CCCCC4)nc4c(C)cccn34)CC2)c1 5.52%
CC1(C)CC(CNCCC(c2ccc(F)cc2)c2ccco2)CCO1 (stereo not drawn) 18%
Fc1ccc(Cl)cc1-c1nc(Nc2ccncc2)c2nccnc2n1 14.3%
CCOc1ccc2sc(NS(=O)(=O)c3ccc(N)cc3)nc2c1 5.42%
CCc1ccc(CN(C)C(=O)CCc2nnc(-c3ccc(-c4ccccc4)cc3)o2)nc1 0.367%
CCOC(=O)C1(CCOc2ccccc2)CCN(C(=O)c2cncs2)CC1 15.7%
COc1ccc(C(CC(=O)N2CCN(c3ccccc3)CC2)c2c(O)cc(OC)cc2OC)cc1 (stereo not drawn)

Source: PubChem BioAssay AID1477 (National Center for Advancing Translational Sciences (NCATS), 2009)
